About 770 (0.77%) of roughly 100,000 compounds were called active. The full list was thinned out, with actives kept by preference. Values without a mark were called inactive. No stated cut-off is given here; in the data, active means inhibition above about 50%; inactive means the rest.
Biological target: Gag-Pol polyprotein (Human immunodeficiency virus type 1 group M subtype B (isolate HXB2)) (UniProt P04585)
Test: RNase H inhibition, HIV 1 Gag Pol polyprotein, FRET biochemical assay, screening (AID 372)
Settings: HIV-1 RT RNase H, FRET RNA/DNA substrate fluorescence; at 10 µM; hits give high values

Row | Structure (SMILES) | inhibition
1 | COc1cc(/C=C2\SC(N)=NC2=O)cc(Br)c1OCc1cccc2ccccc12 | 30%
2 | Cc1cc(C)cc(NC(=O)Cc2ccccc2)c1 | 3%
3 | O=C(N/N=C/c1ccc(O)c(O)c1)c1cccc(I)c1 | 44%
4 | O=C(Nc1c(-c2ccccc2)c2cc(Br)ccc2[nH]c1=O)c1cccc(Cl)c1 | 23%
5 | CCc1cc(=O)oc2c(C)c(OCc3ccc(Cl)cc3)ccc12 | 5%
6 | O=C(Nc1ccc(Cl)c(Cl)c1)OCCOc1ccccc1 | 50% (active)
7 | CCOC(=O)/C(C#N)=C1/C=C(c2ccccc2)N=C(c2ccccc2)N1 | 16%
8 | COc1cc2ccccc2cc1C(=O)Nc1ccc(Br)cc1F | 18%
9 | COc1ccc(/C=C2/SC(=O)N(CNc3ccccc3)C2=O)cc1 | 9%
10 | CCOc1ccc(N(CC(=O)Nc2cccc(C(C)=O)c2)S(C)(=O)=O)cc1 | 51% (active)
11 | COc1ccc(C2/C(=C(/O)c3ccccc3)C(=O)C(=O)N2c2ccc(C)cc2)cc1 (centres undefined) | 7%
12 | O=C(Nc1nc(-c2ccc(Br)cc2)cs1)c1ccc([N+](=O)[O-])cc1 | 37%
13 | Cc1ccc(/C=N/NC(=O)c2ccc(F)cc2)s1 | 7%
14 | O=C(c1cccc(Br)c1)N1N=C(c2ccc(F)cc2)CC1(O)C(F)(F)F (centres undefined) | 22%
15 | Cc1ccc2nc(-c3ccc(NC(=S)NC(=O)c4ccccc4)cc3)oc2c1 | 58% (active)
16 | CCCc1cc2c(-c3ccccc3)cc(=O)oc2cc1OCc1ccc(C(=O)O)o1 | 59% (active)
17 | CCCCOc1ccc(NC(=O)/C=C/c2ccc(OC)c(OC)c2)cc1 | 3%
18 | COc1cc(S(=O)(=O)Oc2ccc(OCc3ccccc3)cc2)ccc1Cl | 5%
19 | CCOC(=O)c1c(NC(=O)c2sc3cc(C)ccc3c2Cl)sc(C(N)=O)c1C | 10%
20 | CCCN(CCC)CCCNC(=O)/C=N\O | 6%

Row | Structure (SMILES) | inhibition
21 | Cn1c(/C=C/c2cccc(Oc3ccccc3)c2)c([N+](=O)[O-])c(=O)n(C)c1=O | 54% (active)
22 | COc1cc(/C=c2\sc3nc4c(C)c(C)ccc4n3c2=O)cc(Cl)c1O | 31%
23 | COC(=O)c1sccc1NS(=O)(=O)c1cc(Cl)ccc1Cl | 35%
24 | CCOc1nc(Nc2ccc(Cl)cc2)nc(N2CCCCC2)n1 | 9%
25 | O=C(Nc1ccccn1)c1ccc2c(c1)C(=O)N(c1cccc3c(N4C(=O)c5ccc(C(=O)Nc6ccccn6)cc5C4=O)cccc13)C2=O | 2%
26 | COc1cc(NC(=S)NC(=O)c2ccc(Cl)cc2)ccc1NC(=O)c1ccco1 | 42%
27 | O=C(NN1C(=O)/C(=C/c2ccc(O)c(O)c2)SC1=S)c1ccc(Br)cc1 | 58% (active)
28 | Cc1ccc([N+](=O)[O-])cc1-c1ccc(/C=C(\C#N)C(=O)NCc2ccco2)o1 | 1%
29 | CCCC1CCC(c2ccc(OCC)cc2)=CC1=O (centres undefined) | 8%
30 | CC(C)(C)N(Cc1ccccc1)C(=O)CCN1C(=O)/C(=C\c2cccs2)SC1=S | 12%
31 | CCOc1ccc(C(=O)Nc2cccc(-c3nc4cc(C)ccc4o3)c2C)cc1Br | 11%
32 | O=C(N/N=C/c1ccc(O)c(O)c1O)c1ccc(Cl)cc1Cl | 61% (active)
33 | Cc1cc(C)c2c(=O)[nH]c(SCC(=O)c3ccc(F)cc3)nc2n1 | 11%
34 | O=C(Nc1ccc(Cl)cc1)c1cccc(N2C(=O)c3cccnc3C2=O)c1 | 0%
35 | O=C(COc1ccc(Br)cc1Cl)NCCc1ccccc1 | 16%
36 | C/C(=N\NC(=O)c1cc(C)[nH]n1)c1ccc(N)cc1 | 5%
37 | O=C1NC(=O)N(c2cccc(F)c2)C(=O)/C1=C/c1cccn1-c1ccccc1 | 24%
38 | CCOc1ccc(N2C(=O)NC(=O)/C(=C\c3ccc(I)o3)C2=O)cc1 | 5%
39 | CCOC(=O)c1c(-c2ccc(C(C)C)cc2)csc1N | 27%
40 | Cc1cc(C=O)c(C)n1-c1cccc([N+](=O)[O-])c1 | 6%

Row | Structure (SMILES) | inhibition
41 | O=[N+]([O-])c1ccc(C2Nc3ccc(I)cc3C3C=CCC32)cc1 (centres undefined) | 25%
42 | CCCCN1C(=O)c2cccc3c(Cl)ccc1c23 | 44%
43 | Cc1cccc(N2C(=O)/C(=C/C=C/c3ccco3)C(=O)NC2=S)c1 | 11%
44 | O=C(Nc1ccc2nn(-c3ccccc3)nc2c1)c1ccc(Cl)c([N+](=O)[O-])c1 | 21%
45 | CCN(CC)c1ccc(NS(=O)(=O)c2ccc(Cl)cc2)cc1 | 28%
46 | COC(=O)c1cccc(-c2ccc(/C=C3\C(=O)N(c4ccc(S(N)(=O)=O)cc4)N=C3C)o2)c1 | 28%
47 | Cc1ccc(NCC(=O)N/N=C\c2ccccc2OCC(=O)O)cc1 | 7%
48 | CCOc1cccc(N2C(=O)NC(=O)/C(=C\c3cn(CC(=O)OC)c4ccccc34)C2=O)c1 | 0%
49 | Cc1ccccc1-n1c(O)c(C=NCc2ccccc2F)c(=O)[nH]c1=O | 9%
50 | c1ccc(CN2CCN(Cc3ccncc3)CC2)nc1 | 3%
51 | Cc1ccc(N=C2NC(=O)/C(=C\c3ccc(C)o3)S2)cc1 | 52% (active)
52 | CCOC(=O)C1=C(C)N=c2s/c(=C\c3cccc(OCc4ccccc4Cl)c3)c(=O)n2C1c1ccc(Cl)cc1 (centres undefined) | 11%
53 | Cc1ccccc1S(=O)(=O)N=C1C=CC(=O)C(Cl)=C1 | 11%
54 | Cc1ccc(-n2c(/C=C3/C(=O)N(C)c4ccc(Br)cc43)nc3ccccc3c2=O)cc1 | 2%
55 | Cc1ccc(NC(=O)C(C(C)C)N2C(=O)c3ccccc3C2=O)c(C)c1 (centres undefined) | 12%
56 | CCOc1ccccc1OCCOc1ccc(C)cc1C(C)(C)C | 17%
57 | CC(=O)c1cccc(NC(=O)c2ccc(OC3CSC3)cc2)c1 | 8%
58 | O=S(=O)(NCCSCc1ccccc1)c1ccc(Cl)cc1 | 15%
59 | N#C/C(=C\c1ccc(OC(=O)c2ccco2)cc1)C(=O)Nc1ccccc1Br | 50% (active)
